Measurements from the supplement of paper PMC11732987, “Enantioselective OTUD7B fragment discovery through chemoproteomics screening and high-throughput optimisation” (Communications Chemistry, 2025).

How the values were obtained:
Experiment in all cases: log2 ratio of Biotin-Ahx-Ub-VS probe labelling (fragment/DMSO); higher = less target engagement (more negative = stronger competition), active = hit call of the paper (q ≤ 0.05, log2 ratio ≤ -1)
Conditions in all cases: compound concentration: 200 uM; treatment time: 3 h
USP42 = target: T1, USP42 (UniProt Q9H9J4)
T1 sequence (whole entry): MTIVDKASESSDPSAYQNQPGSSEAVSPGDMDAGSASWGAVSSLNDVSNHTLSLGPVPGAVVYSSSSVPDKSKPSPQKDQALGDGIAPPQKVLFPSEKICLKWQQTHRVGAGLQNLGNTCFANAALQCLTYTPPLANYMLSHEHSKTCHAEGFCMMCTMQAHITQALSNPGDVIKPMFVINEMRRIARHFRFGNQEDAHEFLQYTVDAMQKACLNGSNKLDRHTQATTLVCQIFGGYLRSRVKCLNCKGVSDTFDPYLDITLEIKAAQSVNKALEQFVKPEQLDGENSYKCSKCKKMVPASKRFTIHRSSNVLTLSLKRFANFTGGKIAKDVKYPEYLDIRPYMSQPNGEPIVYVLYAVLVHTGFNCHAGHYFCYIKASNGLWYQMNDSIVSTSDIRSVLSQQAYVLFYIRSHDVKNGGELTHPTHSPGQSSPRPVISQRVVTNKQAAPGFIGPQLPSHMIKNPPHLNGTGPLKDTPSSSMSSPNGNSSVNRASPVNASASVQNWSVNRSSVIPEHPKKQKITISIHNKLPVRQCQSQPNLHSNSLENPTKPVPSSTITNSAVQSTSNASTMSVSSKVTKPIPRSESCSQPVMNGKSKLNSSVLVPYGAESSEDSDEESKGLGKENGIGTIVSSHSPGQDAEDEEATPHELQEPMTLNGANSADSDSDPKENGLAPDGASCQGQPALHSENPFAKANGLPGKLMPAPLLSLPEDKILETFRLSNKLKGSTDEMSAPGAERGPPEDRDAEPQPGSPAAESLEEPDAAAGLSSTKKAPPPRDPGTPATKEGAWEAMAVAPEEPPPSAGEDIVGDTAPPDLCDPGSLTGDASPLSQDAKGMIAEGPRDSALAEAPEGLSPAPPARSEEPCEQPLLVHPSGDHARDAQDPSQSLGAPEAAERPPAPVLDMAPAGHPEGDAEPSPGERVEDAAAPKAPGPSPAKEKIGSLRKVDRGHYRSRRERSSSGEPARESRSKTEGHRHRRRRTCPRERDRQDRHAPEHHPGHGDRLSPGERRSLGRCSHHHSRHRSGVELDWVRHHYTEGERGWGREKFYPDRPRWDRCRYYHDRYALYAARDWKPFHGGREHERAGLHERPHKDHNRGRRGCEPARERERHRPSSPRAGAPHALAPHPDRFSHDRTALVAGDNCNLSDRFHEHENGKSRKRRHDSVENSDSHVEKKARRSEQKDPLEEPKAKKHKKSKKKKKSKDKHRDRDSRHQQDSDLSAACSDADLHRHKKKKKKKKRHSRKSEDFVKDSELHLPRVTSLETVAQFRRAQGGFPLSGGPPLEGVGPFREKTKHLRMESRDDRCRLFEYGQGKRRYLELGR
Summary of the method: (§1)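 In triplicate, 495 µg of HEK293T lysate per sample was incubated with fragment at 200 µM or vehicle for 3 h. Biotin-Ahx-Ub-VS was then added to 0.5 µM final for 1 h, and labelled DUBs were captured with NeutrAvidin, digested with LysC and trypsin, and measured by diaPASEF LC-MS/MS. Data are average log2 fragment/vehicle ratios by unpaired t-test from global-median-normalised Spectronaut label-free quantities, restricted to proteins with ≥2 unique peptides.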

USP46 = USP46 (UniProt P62068)
Summary of the method: as §1

USP47 = target: T2, USP47 (UniProt Q96K76)
T2 sequence (whole entry): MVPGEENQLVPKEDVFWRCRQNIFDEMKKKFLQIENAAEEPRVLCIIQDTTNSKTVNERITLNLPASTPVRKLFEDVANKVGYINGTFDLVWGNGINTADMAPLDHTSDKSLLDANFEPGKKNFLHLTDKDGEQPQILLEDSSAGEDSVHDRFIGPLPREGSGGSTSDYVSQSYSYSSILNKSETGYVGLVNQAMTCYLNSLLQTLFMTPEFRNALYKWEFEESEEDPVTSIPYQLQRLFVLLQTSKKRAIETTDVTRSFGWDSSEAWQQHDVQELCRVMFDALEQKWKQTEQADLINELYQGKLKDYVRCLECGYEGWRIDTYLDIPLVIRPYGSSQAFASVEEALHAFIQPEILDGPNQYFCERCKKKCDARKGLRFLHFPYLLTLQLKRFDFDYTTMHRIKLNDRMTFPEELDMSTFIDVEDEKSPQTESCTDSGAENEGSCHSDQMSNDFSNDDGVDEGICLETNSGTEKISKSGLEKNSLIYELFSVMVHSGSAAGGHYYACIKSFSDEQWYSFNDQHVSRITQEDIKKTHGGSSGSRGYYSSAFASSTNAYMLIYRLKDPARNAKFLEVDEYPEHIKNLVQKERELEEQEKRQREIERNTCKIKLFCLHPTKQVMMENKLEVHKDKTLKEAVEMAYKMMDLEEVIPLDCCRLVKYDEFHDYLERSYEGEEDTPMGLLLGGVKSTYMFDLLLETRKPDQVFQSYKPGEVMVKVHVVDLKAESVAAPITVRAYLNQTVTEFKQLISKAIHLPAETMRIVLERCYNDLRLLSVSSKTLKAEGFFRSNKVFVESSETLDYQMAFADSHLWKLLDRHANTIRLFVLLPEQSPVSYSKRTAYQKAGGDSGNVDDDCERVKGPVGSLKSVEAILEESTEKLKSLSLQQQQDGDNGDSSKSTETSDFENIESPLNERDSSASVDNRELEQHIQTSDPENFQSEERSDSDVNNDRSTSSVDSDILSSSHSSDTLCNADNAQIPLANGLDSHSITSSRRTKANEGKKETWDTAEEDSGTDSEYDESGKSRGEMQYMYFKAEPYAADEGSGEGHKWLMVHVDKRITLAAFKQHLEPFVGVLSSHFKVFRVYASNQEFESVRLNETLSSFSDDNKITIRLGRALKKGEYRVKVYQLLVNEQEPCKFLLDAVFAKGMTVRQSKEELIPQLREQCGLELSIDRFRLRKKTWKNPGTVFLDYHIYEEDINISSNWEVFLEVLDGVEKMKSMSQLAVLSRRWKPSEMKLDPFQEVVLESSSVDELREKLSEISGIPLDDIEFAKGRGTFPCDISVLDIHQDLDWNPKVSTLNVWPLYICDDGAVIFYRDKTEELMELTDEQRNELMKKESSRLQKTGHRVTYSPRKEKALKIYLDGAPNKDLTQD
Summary of the method: as §1

USP48 = target: T3, USP48 (UniProt Q86UV5)
T3 sequence (whole entry): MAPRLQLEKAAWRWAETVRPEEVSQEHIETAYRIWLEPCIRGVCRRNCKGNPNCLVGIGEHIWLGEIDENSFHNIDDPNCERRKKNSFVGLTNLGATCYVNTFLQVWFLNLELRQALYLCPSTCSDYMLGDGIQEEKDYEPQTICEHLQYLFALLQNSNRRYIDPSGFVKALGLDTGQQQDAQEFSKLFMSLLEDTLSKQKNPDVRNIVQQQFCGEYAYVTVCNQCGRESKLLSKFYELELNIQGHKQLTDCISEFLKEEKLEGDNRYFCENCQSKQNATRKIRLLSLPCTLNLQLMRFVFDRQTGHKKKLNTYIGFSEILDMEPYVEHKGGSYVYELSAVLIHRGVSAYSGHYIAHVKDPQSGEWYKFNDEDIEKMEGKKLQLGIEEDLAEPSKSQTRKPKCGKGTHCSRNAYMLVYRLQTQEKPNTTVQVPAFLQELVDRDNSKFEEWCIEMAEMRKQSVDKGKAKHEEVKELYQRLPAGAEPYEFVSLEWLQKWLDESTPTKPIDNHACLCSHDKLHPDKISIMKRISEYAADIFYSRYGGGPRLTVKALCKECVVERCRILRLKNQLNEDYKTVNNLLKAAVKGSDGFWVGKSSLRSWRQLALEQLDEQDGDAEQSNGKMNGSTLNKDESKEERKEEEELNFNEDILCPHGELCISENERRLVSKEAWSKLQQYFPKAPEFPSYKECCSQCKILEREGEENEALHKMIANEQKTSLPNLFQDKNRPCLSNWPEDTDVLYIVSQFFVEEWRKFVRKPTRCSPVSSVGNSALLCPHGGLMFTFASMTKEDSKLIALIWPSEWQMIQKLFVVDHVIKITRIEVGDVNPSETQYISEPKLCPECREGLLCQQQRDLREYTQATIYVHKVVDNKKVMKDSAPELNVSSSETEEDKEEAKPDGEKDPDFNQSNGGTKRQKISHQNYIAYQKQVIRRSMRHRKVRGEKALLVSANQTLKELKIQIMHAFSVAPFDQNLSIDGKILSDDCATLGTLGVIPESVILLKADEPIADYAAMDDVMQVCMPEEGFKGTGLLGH
Summary of the method: as §1

USP5 = target: T4, USP5 (UniProt P45974)
T4 sequence (whole entry): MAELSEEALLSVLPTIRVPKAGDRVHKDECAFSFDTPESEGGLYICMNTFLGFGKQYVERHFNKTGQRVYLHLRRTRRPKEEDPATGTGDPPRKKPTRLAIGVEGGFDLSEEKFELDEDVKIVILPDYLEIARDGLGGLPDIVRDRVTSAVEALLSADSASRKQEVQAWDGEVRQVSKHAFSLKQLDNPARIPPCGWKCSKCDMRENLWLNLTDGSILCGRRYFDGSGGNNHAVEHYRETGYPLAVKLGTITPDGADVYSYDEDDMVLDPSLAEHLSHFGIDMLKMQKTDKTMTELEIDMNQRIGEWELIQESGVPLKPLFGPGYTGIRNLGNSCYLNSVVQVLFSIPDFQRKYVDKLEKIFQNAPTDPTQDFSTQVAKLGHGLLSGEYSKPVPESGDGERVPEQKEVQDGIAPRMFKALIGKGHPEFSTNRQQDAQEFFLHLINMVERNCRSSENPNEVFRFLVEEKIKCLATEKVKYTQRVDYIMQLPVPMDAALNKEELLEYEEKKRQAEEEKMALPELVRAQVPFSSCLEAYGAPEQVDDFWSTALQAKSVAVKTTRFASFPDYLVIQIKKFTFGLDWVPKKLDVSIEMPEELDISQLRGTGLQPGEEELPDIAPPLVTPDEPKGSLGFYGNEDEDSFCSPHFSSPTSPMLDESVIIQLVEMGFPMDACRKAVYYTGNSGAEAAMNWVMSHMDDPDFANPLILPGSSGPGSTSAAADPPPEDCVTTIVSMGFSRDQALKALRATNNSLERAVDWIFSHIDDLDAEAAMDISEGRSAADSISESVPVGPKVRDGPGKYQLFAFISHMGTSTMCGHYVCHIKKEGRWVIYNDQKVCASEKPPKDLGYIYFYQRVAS
Summary of the method: as §1

USP54 = USP54 (UniProt Q70EL1)
Summary of the method: as §1

USP7 = USP7 (UniProt Q93009)
Summary of the method: as §1

USP8 = target: T5, USP8 (UniProt P40818)
T5 sequence (whole entry): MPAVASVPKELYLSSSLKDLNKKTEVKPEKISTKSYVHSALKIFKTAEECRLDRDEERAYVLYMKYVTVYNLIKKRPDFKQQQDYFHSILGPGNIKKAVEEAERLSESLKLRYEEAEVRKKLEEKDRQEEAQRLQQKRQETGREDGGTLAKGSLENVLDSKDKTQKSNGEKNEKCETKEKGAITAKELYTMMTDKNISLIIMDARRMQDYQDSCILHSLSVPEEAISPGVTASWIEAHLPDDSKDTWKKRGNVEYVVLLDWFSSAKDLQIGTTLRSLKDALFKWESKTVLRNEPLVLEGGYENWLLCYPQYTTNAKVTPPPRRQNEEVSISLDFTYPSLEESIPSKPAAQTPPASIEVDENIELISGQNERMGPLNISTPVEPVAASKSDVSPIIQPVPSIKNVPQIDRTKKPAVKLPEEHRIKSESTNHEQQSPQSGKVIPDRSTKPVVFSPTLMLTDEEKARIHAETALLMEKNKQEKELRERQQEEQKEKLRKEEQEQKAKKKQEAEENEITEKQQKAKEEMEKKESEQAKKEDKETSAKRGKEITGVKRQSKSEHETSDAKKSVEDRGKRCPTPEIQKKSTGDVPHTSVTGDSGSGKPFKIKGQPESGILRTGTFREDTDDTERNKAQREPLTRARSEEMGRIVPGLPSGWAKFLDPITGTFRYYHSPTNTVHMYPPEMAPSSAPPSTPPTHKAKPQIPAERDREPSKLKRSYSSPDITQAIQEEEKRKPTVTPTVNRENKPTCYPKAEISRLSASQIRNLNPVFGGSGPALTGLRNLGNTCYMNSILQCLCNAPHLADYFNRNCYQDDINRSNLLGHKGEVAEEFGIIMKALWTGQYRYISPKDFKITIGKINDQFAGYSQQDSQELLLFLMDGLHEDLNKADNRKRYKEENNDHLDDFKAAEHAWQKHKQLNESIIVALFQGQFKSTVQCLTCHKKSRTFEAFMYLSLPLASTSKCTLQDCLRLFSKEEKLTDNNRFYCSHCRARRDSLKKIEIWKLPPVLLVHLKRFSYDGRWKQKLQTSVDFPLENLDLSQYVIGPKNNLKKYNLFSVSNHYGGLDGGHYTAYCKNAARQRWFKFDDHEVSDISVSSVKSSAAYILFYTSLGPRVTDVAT
Summary of the method: as §1

Measured: log2 ratio of Biotin-Ahx-Ub-VS probe labelling

USP7, sequence (Q93009 whole entry, looked up): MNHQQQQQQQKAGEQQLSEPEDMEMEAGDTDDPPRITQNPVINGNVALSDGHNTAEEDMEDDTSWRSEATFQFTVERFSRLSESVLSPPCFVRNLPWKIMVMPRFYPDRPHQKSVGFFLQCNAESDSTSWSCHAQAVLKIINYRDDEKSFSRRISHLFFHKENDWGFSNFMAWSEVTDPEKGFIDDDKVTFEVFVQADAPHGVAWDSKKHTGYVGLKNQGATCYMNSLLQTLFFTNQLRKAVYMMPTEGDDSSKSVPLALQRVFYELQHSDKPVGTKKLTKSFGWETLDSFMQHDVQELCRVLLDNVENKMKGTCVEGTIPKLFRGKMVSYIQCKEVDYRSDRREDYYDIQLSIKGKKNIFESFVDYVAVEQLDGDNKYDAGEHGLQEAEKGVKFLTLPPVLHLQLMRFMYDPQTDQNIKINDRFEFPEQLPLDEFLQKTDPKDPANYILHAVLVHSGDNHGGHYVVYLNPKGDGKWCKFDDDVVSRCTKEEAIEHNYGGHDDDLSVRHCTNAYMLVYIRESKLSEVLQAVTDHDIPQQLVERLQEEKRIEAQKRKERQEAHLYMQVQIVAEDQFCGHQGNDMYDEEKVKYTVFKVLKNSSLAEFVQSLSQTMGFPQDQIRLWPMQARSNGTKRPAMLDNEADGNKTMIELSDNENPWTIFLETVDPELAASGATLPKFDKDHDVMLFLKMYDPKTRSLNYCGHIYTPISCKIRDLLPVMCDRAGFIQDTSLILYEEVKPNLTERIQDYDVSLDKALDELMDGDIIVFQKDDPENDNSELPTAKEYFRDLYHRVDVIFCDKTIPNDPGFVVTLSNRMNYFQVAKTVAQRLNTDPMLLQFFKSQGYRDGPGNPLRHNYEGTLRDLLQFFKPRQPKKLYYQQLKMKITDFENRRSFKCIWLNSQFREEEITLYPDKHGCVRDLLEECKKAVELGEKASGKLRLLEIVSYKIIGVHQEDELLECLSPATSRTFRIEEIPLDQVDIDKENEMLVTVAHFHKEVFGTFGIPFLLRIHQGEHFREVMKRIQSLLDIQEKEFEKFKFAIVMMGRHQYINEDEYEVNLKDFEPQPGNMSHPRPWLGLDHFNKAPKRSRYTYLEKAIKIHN
USP46, sequence (P62068 whole entry): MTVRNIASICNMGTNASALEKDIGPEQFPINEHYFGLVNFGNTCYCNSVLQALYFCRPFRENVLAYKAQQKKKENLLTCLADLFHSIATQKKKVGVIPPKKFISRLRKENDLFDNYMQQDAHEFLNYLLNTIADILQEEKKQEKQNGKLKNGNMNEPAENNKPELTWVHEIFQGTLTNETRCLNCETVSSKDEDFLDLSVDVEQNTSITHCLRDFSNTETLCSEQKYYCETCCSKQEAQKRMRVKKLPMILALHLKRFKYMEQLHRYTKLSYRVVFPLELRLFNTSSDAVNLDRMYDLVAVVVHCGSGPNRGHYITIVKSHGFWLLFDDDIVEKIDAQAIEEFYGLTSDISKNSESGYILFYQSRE
USP54, sequence (Q70EL1 whole entry): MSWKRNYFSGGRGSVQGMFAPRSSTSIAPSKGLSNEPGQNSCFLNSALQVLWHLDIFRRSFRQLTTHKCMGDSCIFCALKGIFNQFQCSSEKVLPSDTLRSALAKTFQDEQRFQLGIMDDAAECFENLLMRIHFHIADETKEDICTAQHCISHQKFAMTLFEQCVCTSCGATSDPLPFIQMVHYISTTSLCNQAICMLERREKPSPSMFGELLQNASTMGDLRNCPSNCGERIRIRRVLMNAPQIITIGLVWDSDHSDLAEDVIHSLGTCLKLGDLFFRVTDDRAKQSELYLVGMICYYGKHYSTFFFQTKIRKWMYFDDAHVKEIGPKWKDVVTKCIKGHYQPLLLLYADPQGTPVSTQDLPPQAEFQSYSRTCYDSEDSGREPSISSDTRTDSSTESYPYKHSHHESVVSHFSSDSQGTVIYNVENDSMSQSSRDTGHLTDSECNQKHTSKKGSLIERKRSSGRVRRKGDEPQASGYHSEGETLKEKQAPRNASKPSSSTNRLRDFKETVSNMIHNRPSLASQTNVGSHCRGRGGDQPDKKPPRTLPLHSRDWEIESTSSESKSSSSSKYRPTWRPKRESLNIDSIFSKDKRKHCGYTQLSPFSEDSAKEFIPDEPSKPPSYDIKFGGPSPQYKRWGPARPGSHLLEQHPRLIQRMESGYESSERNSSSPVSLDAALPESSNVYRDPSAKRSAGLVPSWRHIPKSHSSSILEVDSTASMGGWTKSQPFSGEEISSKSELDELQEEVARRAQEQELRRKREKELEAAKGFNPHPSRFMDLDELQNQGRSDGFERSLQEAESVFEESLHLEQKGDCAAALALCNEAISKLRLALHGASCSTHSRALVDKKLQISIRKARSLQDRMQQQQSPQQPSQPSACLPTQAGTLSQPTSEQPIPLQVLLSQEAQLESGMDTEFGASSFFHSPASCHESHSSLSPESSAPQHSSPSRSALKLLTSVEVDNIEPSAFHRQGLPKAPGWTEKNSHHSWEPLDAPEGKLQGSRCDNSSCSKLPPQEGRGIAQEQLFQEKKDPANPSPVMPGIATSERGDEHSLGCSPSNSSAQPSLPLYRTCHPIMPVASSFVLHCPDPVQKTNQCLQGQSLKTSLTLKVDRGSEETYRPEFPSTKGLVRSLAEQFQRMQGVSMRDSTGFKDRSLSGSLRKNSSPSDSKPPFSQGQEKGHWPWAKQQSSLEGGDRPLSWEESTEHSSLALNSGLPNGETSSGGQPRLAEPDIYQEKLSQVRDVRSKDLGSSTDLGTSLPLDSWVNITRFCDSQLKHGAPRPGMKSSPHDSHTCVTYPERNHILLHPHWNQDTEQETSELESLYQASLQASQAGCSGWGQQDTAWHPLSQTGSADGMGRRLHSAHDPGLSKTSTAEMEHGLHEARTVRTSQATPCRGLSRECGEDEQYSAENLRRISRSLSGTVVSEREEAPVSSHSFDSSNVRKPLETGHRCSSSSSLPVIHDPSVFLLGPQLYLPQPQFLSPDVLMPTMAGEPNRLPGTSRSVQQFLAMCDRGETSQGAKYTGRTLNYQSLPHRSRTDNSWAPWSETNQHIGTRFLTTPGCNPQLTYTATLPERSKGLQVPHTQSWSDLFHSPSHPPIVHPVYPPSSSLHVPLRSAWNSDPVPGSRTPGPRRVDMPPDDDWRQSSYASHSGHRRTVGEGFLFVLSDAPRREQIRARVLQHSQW

O=C(CCl)N1CCC[C@@H]1c1ccon1
inactive: USP42 0.00575 | USP46 -0.0791 | USP47 -0.264 | USP48 -0.779 | USP5 -0.0234 | USP54 0.591 | USP7 -0.78 | USP8 -0.331
